# Measurements: ChEMBL document CHEMBL1961873, “Compounds: GSK PKIS; Assays: Nanosyn kinase panel” (2012)
# How the values were obtained:
# [1] = molecular target: Protein kinase C gamma type (Homo sapiens) (UniProt P05129); details: at 1 µM;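 note: each value is an averaged percent inhibition of the enzyme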
# [2] = molecular target: T1, Protein kinase C iota type (Homo sapiens) (UniProt P41743); details: at 0.1 µM
# T1 sequence (whole entry): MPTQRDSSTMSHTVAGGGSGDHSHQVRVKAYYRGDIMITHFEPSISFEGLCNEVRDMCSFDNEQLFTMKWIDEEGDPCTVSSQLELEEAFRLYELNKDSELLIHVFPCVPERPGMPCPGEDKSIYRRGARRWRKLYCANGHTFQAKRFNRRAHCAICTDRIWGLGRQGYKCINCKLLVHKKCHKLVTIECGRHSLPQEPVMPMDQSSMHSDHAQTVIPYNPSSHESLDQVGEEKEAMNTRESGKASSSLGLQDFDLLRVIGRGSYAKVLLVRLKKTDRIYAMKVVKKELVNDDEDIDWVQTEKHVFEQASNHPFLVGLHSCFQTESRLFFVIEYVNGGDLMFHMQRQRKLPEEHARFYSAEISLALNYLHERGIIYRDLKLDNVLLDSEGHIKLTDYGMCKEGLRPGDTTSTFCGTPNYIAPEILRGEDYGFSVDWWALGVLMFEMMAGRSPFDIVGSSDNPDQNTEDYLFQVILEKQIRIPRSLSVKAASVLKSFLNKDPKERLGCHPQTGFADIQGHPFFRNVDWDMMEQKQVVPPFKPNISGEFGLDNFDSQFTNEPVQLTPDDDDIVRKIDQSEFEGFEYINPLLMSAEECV
# [3] = molecular target: T1, Protein kinase C iota type (Homo sapiens); details: at 1 µM
# [4] = molecular target: Protein kinase C theta type (Homo sapiens) (UniProt Q04759); details: at 0.1 µM
# [5] = molecular target: Protein kinase C theta type (Homo sapiens) (UniProt Q04759); details: at 1 µM
# [6] = molecular target: Protein kinase C beta type (Homo sapiens) (UniProt P05771); details: at 0.1 µM
# [7] = molecular target: Protein kinase C beta type (Homo sapiens) (UniProt P05771); details: at 1 µM
# [8] = molecular target: T2, Serine/threonine-protein kinase D1 (Homo sapiens) (UniProt Q15139); details: at 0.1 µM
# T2 sequence (whole entry): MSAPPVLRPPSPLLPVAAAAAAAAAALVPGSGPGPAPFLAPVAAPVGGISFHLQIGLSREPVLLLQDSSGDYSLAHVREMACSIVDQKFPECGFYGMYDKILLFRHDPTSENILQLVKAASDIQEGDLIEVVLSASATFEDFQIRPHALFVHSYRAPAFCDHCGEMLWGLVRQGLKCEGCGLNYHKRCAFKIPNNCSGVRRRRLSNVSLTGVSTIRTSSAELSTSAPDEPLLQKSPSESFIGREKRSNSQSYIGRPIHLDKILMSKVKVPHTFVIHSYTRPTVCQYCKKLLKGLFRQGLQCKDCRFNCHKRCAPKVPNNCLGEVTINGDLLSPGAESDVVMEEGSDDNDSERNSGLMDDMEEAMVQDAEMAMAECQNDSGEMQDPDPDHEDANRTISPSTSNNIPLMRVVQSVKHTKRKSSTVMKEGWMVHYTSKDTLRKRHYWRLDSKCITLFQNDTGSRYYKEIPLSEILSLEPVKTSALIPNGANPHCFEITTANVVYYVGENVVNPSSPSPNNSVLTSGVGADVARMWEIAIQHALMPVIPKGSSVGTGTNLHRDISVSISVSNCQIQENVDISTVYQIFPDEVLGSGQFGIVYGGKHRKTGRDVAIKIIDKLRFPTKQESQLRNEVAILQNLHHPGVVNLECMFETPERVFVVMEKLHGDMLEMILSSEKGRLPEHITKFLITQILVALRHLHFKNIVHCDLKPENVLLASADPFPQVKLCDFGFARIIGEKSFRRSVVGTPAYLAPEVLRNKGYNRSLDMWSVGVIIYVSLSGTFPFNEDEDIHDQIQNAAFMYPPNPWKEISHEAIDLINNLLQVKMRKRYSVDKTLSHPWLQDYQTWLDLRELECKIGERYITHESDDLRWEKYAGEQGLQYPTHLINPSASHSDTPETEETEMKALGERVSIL
# [9] = molecular target: T2, Serine/threonine-protein kinase D1 (Homo sapiens); details: at 1 µM
# [10] = molecular target: T3, Serine/threonine-protein kinase D2 (Homo sapiens) (UniProt Q9BZL6); details: at 0.1 µM
# T3 sequence (whole entry): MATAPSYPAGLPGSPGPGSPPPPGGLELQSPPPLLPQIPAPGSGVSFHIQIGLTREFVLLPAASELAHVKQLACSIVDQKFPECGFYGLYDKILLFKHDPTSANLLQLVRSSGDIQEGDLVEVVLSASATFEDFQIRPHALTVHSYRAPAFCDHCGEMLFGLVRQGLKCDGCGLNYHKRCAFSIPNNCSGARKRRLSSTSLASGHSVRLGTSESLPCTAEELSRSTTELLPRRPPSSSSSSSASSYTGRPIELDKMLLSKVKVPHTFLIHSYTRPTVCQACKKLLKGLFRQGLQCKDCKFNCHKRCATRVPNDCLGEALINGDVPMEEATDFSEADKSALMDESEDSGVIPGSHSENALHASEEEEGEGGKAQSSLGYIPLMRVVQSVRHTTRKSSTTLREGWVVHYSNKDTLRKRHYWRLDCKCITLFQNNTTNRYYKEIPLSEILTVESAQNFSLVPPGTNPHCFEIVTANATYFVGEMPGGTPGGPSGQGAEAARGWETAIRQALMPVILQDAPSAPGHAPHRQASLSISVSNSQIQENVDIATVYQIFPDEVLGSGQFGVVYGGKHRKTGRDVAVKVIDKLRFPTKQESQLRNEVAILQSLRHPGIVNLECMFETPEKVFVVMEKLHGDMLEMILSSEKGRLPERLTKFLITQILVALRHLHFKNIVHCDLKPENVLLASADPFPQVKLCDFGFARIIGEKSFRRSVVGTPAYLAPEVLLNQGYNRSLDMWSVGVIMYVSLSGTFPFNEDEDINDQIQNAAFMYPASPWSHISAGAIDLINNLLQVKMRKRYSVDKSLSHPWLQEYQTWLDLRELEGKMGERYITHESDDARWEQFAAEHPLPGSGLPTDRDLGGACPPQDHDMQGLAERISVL
# [11] = molecular target: T3, Serine/threonine-protein kinase D2 (Homo sapiens); details: at 1 µM
# [12] = molecular target: T4, Serine/threonine-protein kinase D3 (Homo sapiens) (UniProt O94806); details: at 0.1 µM
# T4 sequence (whole entry): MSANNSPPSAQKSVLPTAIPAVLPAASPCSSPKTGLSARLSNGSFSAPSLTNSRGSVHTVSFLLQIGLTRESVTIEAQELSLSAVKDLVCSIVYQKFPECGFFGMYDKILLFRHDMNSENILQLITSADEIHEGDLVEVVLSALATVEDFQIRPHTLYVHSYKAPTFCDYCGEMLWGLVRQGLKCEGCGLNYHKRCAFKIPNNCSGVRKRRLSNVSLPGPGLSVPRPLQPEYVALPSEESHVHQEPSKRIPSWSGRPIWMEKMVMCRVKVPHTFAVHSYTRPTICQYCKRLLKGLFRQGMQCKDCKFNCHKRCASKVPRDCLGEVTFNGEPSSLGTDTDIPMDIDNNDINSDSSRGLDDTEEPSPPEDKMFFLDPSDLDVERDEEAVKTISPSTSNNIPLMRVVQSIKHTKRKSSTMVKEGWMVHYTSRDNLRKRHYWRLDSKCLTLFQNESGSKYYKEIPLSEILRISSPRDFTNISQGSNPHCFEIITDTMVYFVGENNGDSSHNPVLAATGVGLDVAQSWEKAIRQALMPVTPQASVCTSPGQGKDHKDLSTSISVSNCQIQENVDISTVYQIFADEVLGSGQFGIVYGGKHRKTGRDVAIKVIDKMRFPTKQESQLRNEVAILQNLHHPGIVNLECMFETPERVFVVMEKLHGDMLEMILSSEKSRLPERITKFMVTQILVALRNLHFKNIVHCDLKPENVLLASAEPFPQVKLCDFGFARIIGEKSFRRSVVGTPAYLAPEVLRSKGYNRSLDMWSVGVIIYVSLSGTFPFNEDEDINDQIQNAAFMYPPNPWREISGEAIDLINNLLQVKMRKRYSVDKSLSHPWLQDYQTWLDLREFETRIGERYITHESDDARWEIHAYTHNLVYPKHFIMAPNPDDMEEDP
# [13] = molecular target: T4, Serine/threonine-protein kinase D3 (Homo sapiens); details: at 1 µM
# [14] = molecular target: T5, cGMP-dependent protein kinase 1 (Homo sapiens) (UniProt Q13976); details: at 0.1 µM
# T5 sequence (whole entry): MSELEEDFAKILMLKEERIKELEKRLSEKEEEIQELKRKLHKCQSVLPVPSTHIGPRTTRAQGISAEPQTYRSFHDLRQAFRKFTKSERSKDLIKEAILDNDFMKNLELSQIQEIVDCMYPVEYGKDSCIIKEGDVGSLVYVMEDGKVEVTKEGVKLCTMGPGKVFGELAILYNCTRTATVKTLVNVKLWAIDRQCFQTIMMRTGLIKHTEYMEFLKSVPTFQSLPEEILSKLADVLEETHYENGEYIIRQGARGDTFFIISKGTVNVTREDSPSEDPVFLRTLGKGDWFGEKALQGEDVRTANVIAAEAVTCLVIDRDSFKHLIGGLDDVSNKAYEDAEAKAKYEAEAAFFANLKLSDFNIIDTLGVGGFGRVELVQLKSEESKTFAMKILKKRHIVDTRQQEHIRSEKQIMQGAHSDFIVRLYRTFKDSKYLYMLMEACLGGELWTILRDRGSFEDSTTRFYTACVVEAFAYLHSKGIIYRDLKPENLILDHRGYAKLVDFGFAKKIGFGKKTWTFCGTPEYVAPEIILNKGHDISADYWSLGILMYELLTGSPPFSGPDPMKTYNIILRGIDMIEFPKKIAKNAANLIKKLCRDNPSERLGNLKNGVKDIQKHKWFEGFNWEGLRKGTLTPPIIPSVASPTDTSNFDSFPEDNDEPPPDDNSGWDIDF
# [15] = molecular target: T5, cGMP-dependent protein kinase 1 (Homo sapiens); details: at 1 µM
# [16] = molecular target: T6, cGMP-dependent protein kinase 2 (Homo sapiens) (UniProt Q13237); details: at 0.1 µM
# T6 sequence (whole entry): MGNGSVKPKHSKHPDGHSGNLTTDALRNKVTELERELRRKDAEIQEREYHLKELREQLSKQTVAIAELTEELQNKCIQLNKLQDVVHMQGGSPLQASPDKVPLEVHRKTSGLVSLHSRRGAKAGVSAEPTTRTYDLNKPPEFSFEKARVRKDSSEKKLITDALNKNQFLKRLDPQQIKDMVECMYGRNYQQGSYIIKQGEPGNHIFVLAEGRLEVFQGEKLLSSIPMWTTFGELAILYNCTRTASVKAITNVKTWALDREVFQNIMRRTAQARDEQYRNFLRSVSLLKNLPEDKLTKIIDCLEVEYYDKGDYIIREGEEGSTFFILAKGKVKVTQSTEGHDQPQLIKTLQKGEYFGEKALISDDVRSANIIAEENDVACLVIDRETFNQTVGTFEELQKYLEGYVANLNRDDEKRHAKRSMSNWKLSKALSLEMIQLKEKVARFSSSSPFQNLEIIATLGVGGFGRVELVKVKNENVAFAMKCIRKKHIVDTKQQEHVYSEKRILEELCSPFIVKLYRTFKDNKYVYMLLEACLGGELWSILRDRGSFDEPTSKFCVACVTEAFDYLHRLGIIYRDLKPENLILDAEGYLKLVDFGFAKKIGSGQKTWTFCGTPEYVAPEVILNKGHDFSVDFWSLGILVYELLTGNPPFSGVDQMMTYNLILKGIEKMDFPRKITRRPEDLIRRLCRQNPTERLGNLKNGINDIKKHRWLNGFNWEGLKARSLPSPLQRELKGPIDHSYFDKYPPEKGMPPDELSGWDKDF
# [17] = molecular target: T6, cGMP-dependent protein kinase 2 (Homo sapiens); details: at 1 µM
# [18] = molecular target: T7, cAMP-dependent protein kinase catalytic subunit PRKX (Homo sapiens) (UniProt P51817); details: at 0.1 µM
# T7 sequence (whole entry): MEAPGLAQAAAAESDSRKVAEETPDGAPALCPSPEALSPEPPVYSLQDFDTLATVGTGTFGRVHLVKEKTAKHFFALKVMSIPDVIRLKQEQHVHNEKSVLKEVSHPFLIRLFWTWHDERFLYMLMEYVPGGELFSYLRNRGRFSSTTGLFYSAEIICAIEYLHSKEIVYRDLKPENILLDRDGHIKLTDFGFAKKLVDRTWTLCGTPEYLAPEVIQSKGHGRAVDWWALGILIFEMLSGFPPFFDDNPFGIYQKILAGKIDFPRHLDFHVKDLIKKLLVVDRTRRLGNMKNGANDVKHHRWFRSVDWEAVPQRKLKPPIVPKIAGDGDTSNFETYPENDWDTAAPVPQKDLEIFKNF
# [19] = molecular target: T7, cAMP-dependent protein kinase catalytic subunit PRKX (Homo sapiens); details: at 1 µM
# [20] = molecular target: Rho-associated protein kinase 1 (Homo sapiens) (UniProt Q13464); details: at 0.1 µM;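 note: values are mean percent inhibition of ROCK1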
# Chain of Rho-associated protein kinase 1 (Homo sapiens) (Q13464 2-1354 limits assumed): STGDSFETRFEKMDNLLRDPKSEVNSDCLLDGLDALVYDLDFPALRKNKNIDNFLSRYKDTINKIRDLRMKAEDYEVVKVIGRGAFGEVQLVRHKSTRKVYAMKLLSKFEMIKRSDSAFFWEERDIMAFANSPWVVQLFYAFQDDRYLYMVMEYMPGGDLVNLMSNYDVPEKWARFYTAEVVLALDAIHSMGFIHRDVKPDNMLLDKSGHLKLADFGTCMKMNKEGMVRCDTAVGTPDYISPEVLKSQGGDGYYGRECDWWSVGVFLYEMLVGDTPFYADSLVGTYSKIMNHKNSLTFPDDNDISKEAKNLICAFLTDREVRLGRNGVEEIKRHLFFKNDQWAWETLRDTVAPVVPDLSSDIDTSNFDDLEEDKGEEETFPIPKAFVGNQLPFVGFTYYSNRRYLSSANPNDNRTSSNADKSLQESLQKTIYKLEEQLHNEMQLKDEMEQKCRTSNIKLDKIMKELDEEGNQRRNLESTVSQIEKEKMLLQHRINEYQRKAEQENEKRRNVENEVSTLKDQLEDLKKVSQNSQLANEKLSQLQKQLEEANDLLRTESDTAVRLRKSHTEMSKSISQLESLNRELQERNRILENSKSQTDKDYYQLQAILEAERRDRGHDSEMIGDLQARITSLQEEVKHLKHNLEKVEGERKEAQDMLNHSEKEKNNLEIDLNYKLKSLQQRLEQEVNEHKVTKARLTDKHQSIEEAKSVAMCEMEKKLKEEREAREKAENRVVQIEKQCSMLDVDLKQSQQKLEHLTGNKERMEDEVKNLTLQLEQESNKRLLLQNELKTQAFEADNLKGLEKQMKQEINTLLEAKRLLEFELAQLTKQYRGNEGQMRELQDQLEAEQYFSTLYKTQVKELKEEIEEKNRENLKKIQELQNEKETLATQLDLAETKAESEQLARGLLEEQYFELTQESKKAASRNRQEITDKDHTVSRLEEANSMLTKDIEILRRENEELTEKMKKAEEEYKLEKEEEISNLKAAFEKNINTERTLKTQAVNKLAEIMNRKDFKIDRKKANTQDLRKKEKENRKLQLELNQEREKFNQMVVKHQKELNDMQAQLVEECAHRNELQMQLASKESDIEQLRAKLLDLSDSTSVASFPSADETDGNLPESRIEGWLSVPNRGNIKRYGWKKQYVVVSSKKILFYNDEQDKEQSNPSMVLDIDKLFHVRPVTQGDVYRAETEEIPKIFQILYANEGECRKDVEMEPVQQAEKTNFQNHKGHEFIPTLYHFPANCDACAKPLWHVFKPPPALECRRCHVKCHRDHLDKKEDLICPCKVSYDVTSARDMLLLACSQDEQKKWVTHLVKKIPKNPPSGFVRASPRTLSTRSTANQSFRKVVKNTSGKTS
# Chain of Protein kinase C beta type (Homo sapiens) (P05771 2-671 limits assumed): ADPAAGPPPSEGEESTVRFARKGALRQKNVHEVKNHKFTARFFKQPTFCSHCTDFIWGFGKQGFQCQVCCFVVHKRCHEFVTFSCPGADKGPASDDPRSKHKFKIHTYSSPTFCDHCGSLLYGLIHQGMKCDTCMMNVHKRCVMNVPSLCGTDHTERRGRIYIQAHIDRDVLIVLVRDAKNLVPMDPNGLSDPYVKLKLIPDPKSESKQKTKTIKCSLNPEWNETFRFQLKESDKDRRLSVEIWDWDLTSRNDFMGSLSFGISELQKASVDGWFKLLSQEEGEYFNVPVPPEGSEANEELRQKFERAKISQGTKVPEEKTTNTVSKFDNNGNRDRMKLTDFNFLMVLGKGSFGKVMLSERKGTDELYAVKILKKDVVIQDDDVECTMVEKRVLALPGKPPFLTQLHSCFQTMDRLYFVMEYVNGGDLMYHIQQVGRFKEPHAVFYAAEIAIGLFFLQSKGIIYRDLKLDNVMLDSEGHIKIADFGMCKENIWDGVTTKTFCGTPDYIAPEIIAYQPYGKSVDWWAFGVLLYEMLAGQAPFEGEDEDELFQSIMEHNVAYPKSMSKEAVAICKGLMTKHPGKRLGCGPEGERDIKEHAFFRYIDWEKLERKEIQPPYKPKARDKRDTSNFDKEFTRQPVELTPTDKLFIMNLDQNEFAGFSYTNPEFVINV
# Chain of Protein kinase C theta type (Homo sapiens) (Q04759 whole entry, looked up): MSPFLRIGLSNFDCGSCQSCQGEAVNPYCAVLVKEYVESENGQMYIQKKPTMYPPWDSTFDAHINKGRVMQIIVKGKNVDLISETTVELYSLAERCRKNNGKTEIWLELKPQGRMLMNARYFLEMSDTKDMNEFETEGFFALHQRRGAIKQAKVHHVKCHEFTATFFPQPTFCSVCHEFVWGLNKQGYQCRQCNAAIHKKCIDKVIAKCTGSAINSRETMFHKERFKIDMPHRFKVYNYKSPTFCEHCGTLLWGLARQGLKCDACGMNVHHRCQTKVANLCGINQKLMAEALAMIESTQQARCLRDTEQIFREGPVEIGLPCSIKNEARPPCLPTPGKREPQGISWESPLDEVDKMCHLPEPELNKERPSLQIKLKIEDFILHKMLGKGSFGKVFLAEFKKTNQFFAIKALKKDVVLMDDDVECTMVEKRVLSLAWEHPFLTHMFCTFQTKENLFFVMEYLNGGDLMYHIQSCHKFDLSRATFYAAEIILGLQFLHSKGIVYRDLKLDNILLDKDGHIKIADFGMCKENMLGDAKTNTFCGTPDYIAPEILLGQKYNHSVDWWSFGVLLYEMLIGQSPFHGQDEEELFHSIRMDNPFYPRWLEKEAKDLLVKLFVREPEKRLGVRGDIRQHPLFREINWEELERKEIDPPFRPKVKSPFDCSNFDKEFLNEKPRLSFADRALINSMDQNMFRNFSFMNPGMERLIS
smiles,measurement,setting,value
O=C1NC(=O)C(c2ccc(Cl)cc2)=C1Nc1ccc(Cl)c(C(=O)O)c1,inhibition,[1],1.73%
same,inhibition,[2],0.12%
same,inhibition,[3],3.71%
same,inhibition,[4],-0.99%
same,inhibition,[5],-0.44%
same,inhibition,[6],-0.73%
same,inhibition,[7],3.47%
same,inhibition,[8],-1.33%
same,inhibition,[9],0.04%
same,inhibition,[10],-1.08%
same,inhibition,[11],-0.34%
same,inhibition,[12],-1.37%
same,inhibition,[13],-0.38%
same,inhibition,[14],-0.49%
same,inhibition,[15],-0.47%
same,inhibition,[16],-1.52%
same,inhibition,[17],-0.68%
same,inhibition,[18],-1.61%
same,inhibition,[19],-1.33%
same,inhibition,[20],-0.15%
